# Assay results: PubChem BioAssay
# Values joined by “and” are separate entries in the source; they are usually repeats but may differ in a detail not shown here. Equal entries are not always repeated. Active and inactive are the calls of the source. Cut-off read from the data, not from the text of the source, unless noted: active = inhibition above about 80%; inactive = the rest.
# Legend:
# [1] = antimalarial activity against Dd2 strain (AID 2302;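 active = growth inhibition above 50% at the single 2 µM test dose, taken to imply half-maximal potency below 2 µM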;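 note: 0% = DMSO untreated growth and 100% = chloroquine plus artemisinin killed control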); conditions: P. falciparum Dd2 in RBCs, LDH growth readout, 72 h; at 2 µM; stronger effect = higher value
# [2] = human hepatoma cell viability loss – ATP luminescence, cytotoxicity control for P. falciparum antimalarial project, primary screen (AID 2303;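 active = inhibition above 50%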;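 note: 0% = DMSO wells and 100% = digitonin-killed cells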); conditions: HepG2 viability, 24-48 h, at 10 µM, stronger effect = higher value
# [3] = molecular target: L-lactate dehydrogenase (Plasmodium falciparum (isolate CDC / Honduras)) (UniProt Q27743); test: PfLDH activity inhibition – cell lysate, 3D7 strain, counter-screen for P. falciparum growth inhibition project (AID 2304; call rule not given here;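 note: 0% = vehicle and 100% = reference inhibitor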); conditions: P. falciparum 3D7 crude extract, LDH APAD/NBT absorbance; at 2 µM; stronger effect = higher value
# L-lactate dehydrogenase (Plasmodium falciparum (isolate CDC / Honduras)), sequence (Q27743 whole entry, looked up): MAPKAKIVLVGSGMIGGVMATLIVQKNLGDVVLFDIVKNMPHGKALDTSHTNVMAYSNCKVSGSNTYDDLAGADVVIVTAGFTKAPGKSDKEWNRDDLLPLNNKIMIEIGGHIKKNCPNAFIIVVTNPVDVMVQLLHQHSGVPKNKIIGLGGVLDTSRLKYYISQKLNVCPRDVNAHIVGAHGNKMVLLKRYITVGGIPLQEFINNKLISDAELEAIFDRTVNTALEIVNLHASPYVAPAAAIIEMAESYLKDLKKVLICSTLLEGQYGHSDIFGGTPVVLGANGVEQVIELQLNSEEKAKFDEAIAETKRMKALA
# [4] = inhibition of 3D7 malaria parasite growth – strain 3D7 (AID 2306; call rule not given here;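 note: 0% = DMSO wells and 100% = chloroquine plus artemisinin control wells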); conditions: P. falciparum 3D7 erythrocytic growth, LDH absorbance, 72 h; at 2 µM; stronger effect = higher value
# [5] = compounds altering circadian rhythm period length – cell-based, LOPAC library, luminescence reporter (AID 2774; call rule not given here;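 note: values are relative to mean of DMSO wells on each plate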); conditions: circadian reporter cells, at 7 µM, actives lie on both sides
# [6] = galactose survival enhancers in mitochondrial complex I cybrids – cell-based, galactose medium, ATP luminescence, primary screen (AID 1645843;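 active = z-score of at least 1.8 in each of two replicates, scored against plate mean and spread of sample wells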;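 note: positive z means more ATP and so rescue of galactose-driven cybrid death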); conditions: complex I mutant cybrid cells, 72 h, stronger effect = higher value
# [7] = growth inhibition, single agent or in combination, cell-based, chromothripsis tumors, cisplatin or BGB combos (AID 1671449); conditions: LFS_MB_P medulloblastoma cells;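 note: cells exposed for 96 hours; 0% = vehicle DMSO and 100% = killing by high DMSO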
# [8] = growth inhibition, single agent and combos, cell-based, chromothripsis tumors, cisplatin or BGB combos (AID 1671450); conditions: HDN33 neuroblastoma cells, stronger effect = higher value;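 note: cells exposed to compound for four days; 0% = vehicle DMSO and 100% = cell killing by high DMSO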
# [9] = growth inhibition, single agents and combos, ICB984, cell-based, cisplatin or BGB combos, synergistic combos for chromothripsis tumors (AID 1671451; call rule not given here;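 note: cells exposed for 96 hours before readout; 0% = vehicle DMSO and 100% = killing by high DMSO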); conditions: ICB984 medulloblastoma cells, drug combinations, stronger effect = higher value
# [10] = growth inhibition, single agents and combos, LFS_MB_1R, cell-based, cisplatin or BGB combos, synergistic combos for chromothripsis tumors (AID 1671452); conditions: LFS_MB_1R medulloblastoma cells, stronger effect = higher value;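 note: cells exposed for 96 hours before readout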
# [11] = growth inhibition, single agents and combos, HTB85, cell-based, BGB or cisplatin IC20 combos, synergistic combos for chromothripsis tumors (AID 1671453); conditions: HTB85 osteosarcoma cells, drug combinations, stronger effect = higher value;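 note: cells exposed for 96 hours before readout; 0% = vehicle DMSO and 100% = high DMSO killing control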
# [12] = growth inhibition, single agents and combos, CRL2098, cell-based, BGB or cisplatin IC20 combos, synergistic combos for chromothripsis tumors (AID 1671454); conditions: CRL2098 osteosarcoma cells, drug combinations, stronger effect = higher value;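 note: cells exposed for 96 h before readout; 0% = vehicle DMSO and 100% = killing by high DMSO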
# [13] = growth inhibition, single agents and combos, HD-MB03, cell-based, BGB or cisplatin IC20 combos, synergistic combos for chromothripsis tumors (AID 1671455; in the data active = inhibition above about 83%;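 note: 0% = vehicle DMSO and 100% = high DMSO as cytotoxic control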); conditions: HD-MB03 medulloblastoma cells, stronger effect = higher value
# [14] = growth inhibition, single agents and combos, UWB1.289, cell-based, BGB or cisplatin combos, synergistic combos for chromothripsis tumors (AID 1671456); conditions: UWB1.289 ovarian carcinoma cells, stronger effect = higher value;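 note: cells exposed to compound for four days; 0% = vehicle DMSO and 100% = killing by high DMSO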
# [15] = growth inhibition, single agents and combos, LFS_MB_2R, cell-based, cisplatin combos, synergistic combos for chromothripsis tumors (AID 1671457); conditions: LFS_MB_2R medulloblastoma cells, stronger effect = higher value;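 note: cells exposed to compound for four days before readout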
# [16] = growth inhibition, MDA-MB-436, cell-based, BGB or cisplatin combos, synergistic combos for chromothripsis tumors (AID 1671458; call rule not given here;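 note: cells exposed for 96 hours; 0% = vehicle DMSO and 100% = killing by high DMSO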); conditions: MDA-MB-436 breast carcinoma growth inhibition, drug combinations, stronger effect = higher value
# [17] = UWB1.289_BRCA1 ovarian cancer growth, cell-based, BGB or cisplatin combinations (AID 1671459); conditions: UWB1.289 BRCA1 ovarian carcinoma, drug combinations, stronger effect = higher value
# [18] = drug combination toxicity in non-malignant astrocytes – cell-based, BGB or cisplatin IC20 combos, cytotoxicity control for chromothriptic childhood tumor combination screen (AID 1671460); conditions: Human astrocytes, viability inhibition, drug combinations, at 0.5 µM, stronger effect = higher value;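 note: cells exposed to compounds for 96 hours before viability readout; 0% = vehicle and 100% = killing control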
# [19] = BT084 cell growth, single and combined drugs, ICGC_MB145, cisplatin and BGB IC40 combos (AID 1671461); conditions: BT084 medulloblastoma cells, drug combinations, stronger effect = higher value;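 note: cells exposed to drugs for 96 hours; 0% = vehicle DMSO and 100% = high DMSO full killing control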
# [20] = RCMB18 cell growth, single agent and combined, cisplatin and BGB IC40 combos (AID 1671462); conditions: RCMB18 medulloblastoma cells, stronger effect = higher value;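 note: cells exposed to compound for four days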
# [21] = CRL1545 cell growth, single agent and combined, cisplatin and BGB IC20 combos (AID 1671464); conditions: CRL1545 osteosarcoma cells, stronger effect = higher value;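 note: cells exposed to compound for 96 hours before readout; 0% = vehicle DMSO and 100% = high DMSO killing control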
# [22] = measured here: combination with BGB IC40, at 0.05 µM
# [23] = measured here: with BGB IC20 combination, at 0.5 µM
# [24] = measured here: with cisplatin IC20 combination, at 0.5 µM
# [25] = measured here: combination with cisplatin, at 0.5 µM
# [26] = measured here: combination with cisplatin, at 5 µM
smiles,measurement,setting,value
C#CCOc1ccc(CC(C)NCC(O)c2cccc(C(F)(F)F)c2)cc1 (centres undefined),growth inhibition,[1],74% (active) and 84% (active)
same,inhibition,[2],5% (inactive) and 28% (inactive)
same,inhibition,[3],1% (inactive) and -2% (inactive)
same,growth inhibition,[4],90% (active) and 93% (active)
COc1ccc(CCN)cc1O,period change,[5],0.08 h (inactive)
C[C@]12CC[C@@H](O)CC1CC[C@@H]1[C@@H]2CC[C@]2(C)C(=O)CC[C@@H]12 (some centres undefined),period change,[5],0.105 h (inactive)
N[C@@H](Cn1cc(I)c(=O)[nH]c1=O)C(=O)O,period change,[5],-0.19 h (inactive)
O=c1c2cc(F)ccc2ncn1Cc1cn2ccccc2n1,z-score,[6],0.245 (inactive)
COc1ccc2[nH]cc(CCN(C)C)c2c1,period change,[5],0.045 h (inactive)
O=C(CCCN1CCC2(CC1)C(=O)N(CCc1ccc(N=C=S)cc1)CN2c1ccccc1)c1ccc(F)cc1,period change,[5],0.03 h (inactive)
COc1cc(CCN)ccc1O,period change,[5],-0.1 h (inactive)
O=P(O)(NCCCl)NCCCl,inhibition,"[7]; at 0.5 µM, stronger effect = higher value",-22.2% (inactive)
same,inhibition,"[7]; measured here: combination with BGB IC20, at 0.005 µM",-18.1%
same,inhibition,"[7]; measured here: combination with BGB IC40, at 0.005 µM",-19.6%
same,inhibition,[7]; [22],-1.01%
same,inhibition,"[7]; measured here: combination with cisplatin, at 0.5 µM, stronger effect = higher value",-31.9%
same,inhibition,"[7]; measured here: combination with cisplatin, at 5 µM, stronger effect = higher value",-32.1%
same,inhibition,"[8]; BGB combo, at 5 µM",-3.04%
same,inhibition,[8]; at 0.5 µM,-31.2% (inactive)
same,inhibition,"[8]; cisplatin combo, at 5 µM",-23.7%
same,inhibition,[8]; [23],-28%
same,inhibition,[8]; [24],-30.2%
same,inhibition,"[8]; single agent, at 5 µM",-43.4%
same,inhibition,"[9]; BGB IC20 combo, at 0.005 µM",-17.4%
same,inhibition,"[9]; BGB IC40 combo, at 0.005 µM",-58.7%
same,inhibition,"[9]; BGB IC40 combo, at 0.05 µM",-40.4%
same,inhibition,[9]; at 0.5 µM,-24.2% (inactive)
same,inhibition,"[9]; cisplatin combo, at 0.05 µM",-45.9%
same,inhibition,"[9]; cisplatin combo, at 0.5 µM",-25.8%
same,inhibition,"[9]; cisplatin combo, at 5 µM",-10.7%
same,inhibition,"[9]; measured here: 5 uM single agent, at 5 µM",3.71%
same,inhibition,[10]; at 0.5 µM,-40.6% (inactive)
same,inhibition,[10]; [22],-43.7%
same,inhibition,[10]; [25],-71.6%
same,inhibition,[10]; [26],-97.5%
same,inhibition,[11]; at 0.5 µM,-29.6% (inactive)
same,inhibition,"[11]; measured here: with BGB IC20, at 0.5 µM",-31.2%
same,inhibition,"[11]; measured here: with BGB IC20, at 5 µM",0.766%
same,inhibition,"[11]; measured here: with cisplatin IC20, at 0.5 µM",-42.4%
same,inhibition,"[11]; measured here: with cisplatin IC20, at 5 µM",5.56%
same,inhibition,"[11]; single agent, at 5 µM",-6.89%
same,inhibition,[12]; at 0.5 µM,-58.4% (inactive)
same,inhibition,"[12]; measured here: combination with BGB at IC20, at 0.5 µM",-43.5%
same,inhibition,"[12]; measured here: combination with cisplatin at IC20, at 0.5 µM",-12.2%
same,inhibition,[13]; at 0.5 µM,-20.7% (inactive)
same,inhibition,"[13]; measured here: combo with BGB at IC20, at 0.5 µM",-26.7%
same,inhibition,"[13]; measured here: combo with cisplatin at IC20, at 0.5 µM",-18.9%
same,inhibition,[14]; at 0.5 µM,-15.1% (inactive)
same,inhibition,"[14]; measured here: inhibition with BGB combination, at 0.05 µM",-6.88%
same,inhibition,"[14]; measured here: inhibition with cisplatin combination, at 0.05 µM",-8.03%
same,inhibition,[15]; at 0.5 µM,-16.7% (inactive)
same,inhibition,[15]; [25],-19.3%
same,inhibition,[15]; [26],-26.8%
same,inhibition,[16]; at 0.5 µM,-14.5% (inactive)
same,inhibition,"[16]; measured here: BGB combination, at 0.5 µM",-12.5%
same,inhibition,"[16]; measured here: BGB combination, at 5 µM",-5.62%
same,inhibition,"[16]; measured here: cisplatin combination, at 0.5 µM",-16%
same,inhibition,"[16]; measured here: cisplatin combination, at 5 µM",-15.6%
same,inhibition,"[17]; BGB combination, concentration series, at 5 µM",-1.33%
same,inhibition,[17]; at 0.5 µM,-15.6% (inactive)
same,inhibition,"[17]; cisplatin combination, concentration series, at 5 µM",-23%
same,inhibition,[18],-6.45% (inactive)
same,inhibition,[18]; measured here: combo with BGB IC20,-2.47%
same,inhibition,[18]; measured here: combo with cisplatin IC20,-6.44%
same,inhibition,[19]; at 0.5 µM,-3.8% (inactive)
same,inhibition,"[19]; cisplatin combination, at 0.5 µM",2.29%
same,inhibition,"[19]; cisplatin combination, at 5 µM",-12.8%
same,inhibition,"[19]; measured here: BGB IC40 combination 0.05 uM, at 0.05 µM",-21.5%
same,inhibition,"[19]; single agent, at 5 µM",-15.7%
same,inhibition,[20]; at 0.5 µM,-17.3% (inactive)
same,inhibition,"[20]; cisplatin combo, at 5 µM",5.67%
same,inhibition,"[20]; measured here: BGB IC40 combination, at 0.05 µM",-4.66%
same,inhibition,[20]; [25],-18.6%
same,inhibition,"[20]; single agent, at 5 µM",-40.3%
same,inhibition,[21]; at 0.5 µM,-42.1% (inactive)
same,inhibition,[21]; [23],-36.5%
same,inhibition,[21]; [24],-44.9%
same,inhibition,"[21]; single agent, at 0.05 µM",-55%
same,inhibition,"[21]; single agent, at 5 µM",-25.3%
